Source: PubChem BioAssay (Tox21)
Values joined by “and” are separate entries in the source; they are usually repeats but may differ in a detail not shown here. Identical values can stand only once. Results filed as inconclusive are left out. Where a call stands in place of a potency, no number is given. Some structures have more than one record in an assay (separate samples or runs), and their calls can disagree. Active and inactive are the calls of the source. Unless noted, the call rests on the fitted dose curve; in most records, active means well fitted curve in the direction sought with a large enough effect in the repeat runs; inconclusive means weak or mixed curves; inactive means no such curve, though single readings can be large; an effect the other way counts as inactive or inconclusive. Starred links: 1 amine or outer side, 2 acyl side, 3 side chain; linkers in the order of their positions; H or OH if unused. Positions of bridges follow the written chain, without caps; N, C: chain ends. Non-standard residues stand in square brackets, D forms with d. Residues, ends and D or L forms follow the SMILES beside them. Chains are numbered I, II in the order given. Actinocin(9to1) = Cc1c2oc3c(C)ccc(C(=O)[*:1])c3nc-2c(C(=O)[*:2])c(N)c1=O; NMeV = CN[C@H](C(=O)O)C(C)C; Sar = CNCC(=O)O

What was measured:
[1] = qHTS assay to identify small molecule agonists of the RXR signaling pathway - cell viability counter screen (AID 1159529); further: nearly all actives have a fitted effect of over 50% in size; further: potency means the concentration at half of the fitted maximal effect;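 on activity change, negative = cytotoxicity: HEK 293T cells carrying an RXR-alpha UAS beta-lactamase reporter; series mostly up to about 77 µM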
Procedure, shortened: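 In this parallel viability measure, GeneBLAzer RXR-alpha HEK 293T cells (2% charcoal-stripped FBS) were given a 5 hr preincubation, treated with compounds 16 hr at 37 C, and read by CellTiter-Glo luminescence.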

[2] = qHTS assay to identify small molecule antagonists of the retinoid acid receptor (RAR) signaling pathway - cell viability counter screen (AID 1159551); further: nearly all actives have a fitted effect of over 35% in size; further: potency means the concentration at half of the fitted maximal effect
Procedure, shortened: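 Viability of C3RL4 cells is quantified from ATP by luminescence after 6 h treatment at 37 C with compounds and 1 uM retinol.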

[3] = qHTS assay to identify small molecule antagonists of the retinoic acid receptor (RAR) signaling pathway (AID 1159552; further: nearly all actives have a fitted effect of over 50% in size; further: potency means the concentration at half of the fitted maximal effect)
Procedure, shortened: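 C3RL4 RARE-luc cells, overnight plating; retinol 1 uM final added right after compound; 6 hr 37 C; luciferase read at 30 min RT.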

[4] = qHTS assay to identify small molecule agonists of the estrogen related receptor (ERR) signaling pathway (AID 1224820)
Procedure, shortened: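 Luminescence readout (One-Glo, 30 min RT) from NTP-supplied ERR cell line exposed to compounds for 18 h at 37 C. Cells seeded 2,000 per well and pre-incubated 6 h before pin-tool compound transfer.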

[5] = test system: estrogen-related receptor alpha (ERRalpha) with PGC-1alpha coactivator, human; experiment: qHTS assay to identify small molecule antagonists of the estrogen related receptor signaling pathway with the pleiotropic PPARgamma coactivator (PGC) (AID 1224821; calls by dose curve;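 further: series mostly up to about 46 µM; lower luminescence signal means antagonism of PGC/ERR signalling; nearly all actives have a fitted effect of over 50% in size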)
Procedure, shortened: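 PGC/ERR reporter cells; 6 h pre-incubation 37 C/5% CO2; pin-tool compound in DMSO, 18 h 37 C; One-Glo added, 30 min RT; luminescence read. qHTS antagonist mode.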

[6] = qHTS assay to identify small molecule antagonists of the estrogen related receptor signaling pathway with the pleiotropic PPARgamma coactivator (PGC) cell viability counter screen (AID 1224822;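 further: series mostly up to about 46 µM; viability read after 17.5 h compound exposure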)
Procedure, shortened: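 Viable cell signal (CellTiter-Fluor, 30 min, 37 C/5% CO2) was measured in PGC/ERR cells after a 17.5 h compound incubation.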

[7] = qHTS assay to identify small molecule agonists of the estrogen related receptor signaling pathway with the pleiotropic PPARgamma coactivator (PGC) (AID 1224823)
Procedure, shortened: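 Luminescence readout (One-Glo, 30 min RT) from PGC/ERR cell line treated 18 h at 37 C with pin-tool-delivered DMSO compound solutions; cells plated 6 h before dosing. Quantitative HTS format.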

[8] = qHTS assay to identify small molecule antagonists of the estrogen related receptor (ERR) signaling pathway from Tox21 library - cell viability counter screen (AID 1224834); further: nearly all actives have a fitted effect of over 30% in size; further: potency means the concentration at half of the fitted maximal effect
Procedure, shortened: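 In this quantitative HTS format, ERR cells receive compounds in DMSO and are incubated for 17.5 h at 37 C. Live-cell protease activity is then detected with CellTiter-Fluor.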

[9] = qHTS assay to identify small molecule agonists of the retinoic acid receptor (RAR) signaling pathway (AID 1159553); further: potency means the concentration at half of the fitted maximal effect
Procedure, shortened: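 Compounds dissolved in DMSO were pinned onto C3RL4 cells seeded the previous day, and plates were held 6 hr at 37 C. RARE-driven luciferase output was then read by luminescence.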

Cc1ccc(-c2cc(C(F)(F)F)nn2-c2ccc(S(N)(=O)=O)cc2)cc1
Potency [1]: 48.8 µM (active) and 21.9 µM (active)
Potency [2]: 60.9 µM (active) and inactive
Potency [3]: 43.1 µM (active) and 27.3 µM (active) and 29.8 µM (active)
outcome [4]: inactive
Potency [5]: inactive
Potency [6]: inactive
outcome [7]: inactive
Potency [8]: 48.4 µM (active) and 61.1 µM (active)

O=C(OCc1ccccc1)c1ccc(O)cc1
Potency [1]: inactive
Potency [2]: inactive
Potency [3]: inactive
Potency [9]: 6.86 µM (active) and 11.9 µM (active)
Potency [8]: inactive

CCC(C)(Oc1ccc(C2(c3ccc(OC(C)(CC)C(=O)O)cc3)CCCCC2)cc1)C(=O)O (centres undefined)
Potency [1]: inactive
Potency [2]: inactive
Potency [3]: inactive
Potency [9]: inactive
Potency [8]: inactive

Cc1ccnc2c1NC(=O)c1cccnc1N2C1CC1
Potency [1]: inactive
Potency [2]: inactive
Potency [3]: inactive
Potency [9]: inactive
Potency [8]: inactive

C=C(C)C1CC=C(C)C(OC(C)=O)C1 (centres undefined)
Potency [1]: inactive
Potency [2]: inactive
Potency [3]: inactive
Potency [9]: inactive
Potency [8]: inactive

OCC(CO)N[C@H]1C[C@](O)(CO)[C@@H](O)[C@H](O)[C@H]1O
Potency [1]: inactive
Potency [2]: inactive
Potency [3]: inactive
Potency [9]: inactive
Potency [8]: inactive

CC(=O)Nc1ccc(C(=O)CCl)cc1
Potency [1]: inactive
Potency [2]: inactive
Potency [3]: inactive and 48.6 µM (active)
Potency [9]: inactive
Potency [8]: inactive

c1ccc2cc3c(ccc4ccccc43)cc2c1
Potency [1]: inactive
Potency [2]: inactive
Potency [3]: inactive
Potency [9]: 2.74 µM (active) and 3.86 µM (active)
Potency [8]: inactive

C=CC(=O)OCCCCCCCC
Potency [1]: inactive
Potency [2]: inactive
Potency [3]: inactive
Potency [9]: inactive
Potency [8]: inactive

CC(C)(C)NCC(O)COc1ccccc1OCC1CCCO1 (centres undefined)
Potency [1]: inactive
Potency [2]: inactive
Potency [3]: inactive
Potency [9]: inactive
Potency [8]: inactive

COC(c1ccccc1)(c1ccccc1)[C@H](Oc1nc(C)cc(C)n1)C(=O)O
Potency [1]: inactive
Potency [2]: inactive
Potency [3]: inactive
Potency [9]: inactive
Potency [8]: inactive

C[N+]1([O-])CCOCC1
Potency [1]: inactive
Potency [2]: inactive
Potency [3]: inactive
Potency [9]: inactive
Potency [8]: inactive

CC(=O)OCCOCCOCCOC(C)=O
Potency [1]: inactive
Potency [2]: inactive
Potency [3]: inactive
Potency [9]: inactive
Potency [8]: inactive

O=C1Nc2ccccc2C1(c1ccc(O)cc1)c1ccc(O)cc1
Potency [1]: inactive
Potency [2]: inactive
Potency [3]: 61.1 µM (active)
Potency [9]: inactive
Potency [8]: 43.3 µM (active)

CCc1ccc(C(c2ccc(CC)cc2)C(Cl)Cl)cc1
Potency [1]: 35.2 µM (active)
Potency [2]: inactive
Potency [3]: inactive
Potency [9]: inactive
Potency [8]: inactive

COc1ccc(CCN2CCC(Nc3nc4ccccc4n3Cc3ccc(F)cc3)CC2)cc1
Potency [1]: 8.9 µM (active) and 21.3 µM (active)
Potency [2]: 44.2 µM (active)
Potency [3]: 2.11 µM (active)
Potency [8]: 22.2 µM (active) and 26.6 µM (active)

Cc1cccc([N+](=O)[O-])c1C(=O)O
Potency [1]: inactive
Potency [2]: inactive
Potency [3]: inactive
Potency [9]: inactive
Potency [8]: inactive

O=C(O)CCc1ccccc1
Potency [2]: inactive
Potency [3]: inactive
Potency [9]: inactive

Oc1ccc(Cl)cc1Cc1cc(Cl)ccc1O
Potency [1]: 49.9 µM (active)
Potency [3]: 31.2 µM (active) and 27.3 µM (active)
Potency [9]: inactive
Potency [8]: 44.1 µM (active) and 61.1 µM (active) and 29.8 µM (active)

CCCOC(=O)c1cc(O)c(O)c(O)c1
Potency [1]: inactive
Potency [2]: inactive
Potency [3]: inactive
Potency [8]: 54.2 µM (active) and 61.1 µM (active)

O=C(Nc1ccccc1SSc1ccccc1NC(=O)c1ccccc1)c1ccccc1
Potency [2]: inactive
Potency [3]: 15.4 µM (active)

c1ccc2n[nH]nc2c1
Potency [2]: inactive
Potency [3]: inactive
Potency [9]: inactive

CCCN[C@H]1CCc2nc(N)sc2C1
Potency [1]: inactive
Potency [2]: inactive
Potency [8]: inactive

CCC(=O)/C=C/C1C(C)=CCCC1(C)C (centres undefined)
Potency [1]: inactive
Potency [2]: inactive
Potency [8]: inactive

O=C(O)Cn1cnnn1
Potency [2]: inactive
Potency [3]: inactive
Potency [9]: inactive

Cc1c2oc3c(C)ccc(C(=O)N[C@@H]4C(=O)N[C@H](C(C)C)C(=O)N5CCC[C@H]5C(=O)N(C)CC(=O)N(C)[C@@H](C(C)C)C(=O)O[C@@H]4C)c3nc-2c(C(=O)N[C@@H]2C(=O)N[C@H](C(C)C)C(=O)N3CCC[C@H]3C(=O)N(C)CC(=O)N(C)[C@@H](C(C)C)C(=O)O[C@@H]2C)c(N)c1=O (I: T[dV]P[Sar][NMeV] / II: T[dV]P[Sar][NMeV]; ester I:1-I:C, II:1-II:C; linker I:N-II:N via Actinocin(9to1))
Potency [1]: inactive
Potency [3]: 16.8 nM (active) and 10.6 nM (active)

CCCCCCCCCCCCCCCCCl
activity change, negative = cytotoxicity [2]: 4.57% [at 19 µM] (inactive)
activity, negative = inhibition [3]: -10.4% [at 19 µM] (inactive)
Potency [9]: inactive

CCOc1ccccc1C(N)=O
Potency [1]: inactive
Potency [2]: inactive
Potency [8]: inactive

Nc1cc(S(=O)(=O)O)cc2cc(S(=O)(=O)O)cc(O)c12
Potency [1]: inactive
Potency [2]: inactive
Potency [9]: inactive

Cc1cc(C(C)(C)C)c(O)c(C(C)(C)C)c1
Potency [1]: inactive
Potency [2]: inactive
Potency [8]: inactive

O=C1OC2(c3ccc(O)cc3Oc3cc(O)ccc32)c2ccccc21
Potency [2]: inactive

CC1COC(=O)O1 (centres undefined)
Potency [1]: inactive
Potency [2]: inactive
Potency [8]: inactive

Clc1ccc2c(c1)C(N1CCNCC1)=Nc1ccccc1O2
Potency [1]: inactive
Potency [2]: inactive
Potency [8]: inactive

CCCCOCCOC(=O)c1ccccc1C(=O)OCCOCCCC
Potency [1]: 38.1 µM (active) and inactive
Potency [2]: inactive
Potency [3]: inactive
Potency [8]: inactive

Nc1cc(Cl)c(-c2cc(Cl)c(N)cc2Cl)cc1Cl
Potency [1]: 17.4 µM (active)
Potency [2]: 30.6 µM (active)
Potency [9]: inactive
Potency [8]: 48.5 µM (active) and 30.6 µM (active)

CCCCC(CC)COC(=O)CC(C(=O)OCC(CC)CCCC)S(=O)(=O)O (centres undefined)
Potency [1]: 21.1 µM (active) and 43.6 µM (active)
Potency [3]: inactive
Potency [9]: inactive
